For 15 compounds, growth results are on record in PubChem BioAssay (NCI).

Compounds without any hit were thinned out: in the full panel of roughly 83,000, 20% have a hit.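 A percent growth of 40 corresponds to 60% growth inhibition; 0 means no net growth; -100 means all cells died. Active threshold: below 10.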 Calls of active or inactive are those of the source.

This assay deals with UO-31 renal. The assay can be described thus: NCI-60 one-dose screen, 48 h (100 = growth as untreated, 0 = no growth, -100 = all killed). To be noted: 10 µM unless noted.
On to `Cc1cc2c(-c3nc4ccccc4n3C)c(O)c(O)cc2c(O)c1-c1c(C)cc2c(-c3nc4ccccc4n3C)c(O)c(O)cc2c1O`, for which the growth is 76.3% (inactive).
The result for `COc1ccc2sc(-n3nc4nc5n(c(=O)c4c3N)-c3ccccc3Sc3ccccc3-5)nc2c1` reads 31.8% (inactive); that for `CC(=O)Nc1ccc(C(=O)/C=C/c2ccc(N(C)C)cc2)cc1`, 74.5% (inactive); that for `CCCC(=O)NNc1[nH]c(-c2ccc(OC)cc2)cc1C(=O)OCC`, 85.8% (inactive).
The result for `O=C(/C(Br)=C/c1ccccc1)c1ccccc1` reads -62.5% (active); that for `C/C=C(/C)C(=O)OC1C=C(CO)C(=O)C(OC(=O)C(C)(O)C(C)Cl)C1C(C)C` (stereo not given), -96.5% (active).
Take `COc1ccc(/C=C2\SC(=O)N(Cc3cc(=O)oc4ccc(OC)cc34)C2=O)cc1`: the growth is 70.6% (inactive).
On to `CCCCCCCCCCCCCCCC[n+]1cccc(C#N)c1`, for which the growth was 67.6% (inactive).
Consider `COc1ccc2cnc(N)c(C#Cc3cc(C(=O)Nc4ccc(CN5CCN(C)CC5)c(C(F)(F)F)c4)cnc3C)c2c1`, for which the growth is -71.8% (active).
For `CCCCCc1ccnc(CC(=O)c2ccc(OC)cc2)c1`, the growth was 79.6% (inactive).
For `CCCCCCCCCCCCCCCCCC1=NCCN1CS(=O)(=O)O`, the growth was 16.6% (inactive).
With `COc1ccc(OC)c(Cn2cc3c(c2)-c2oncc2CC3)c1`, the growth was 41.9% (inactive).
In the case of `CC1Cc2cc(F)ccc2-n2cccc21` (stereo not given), the growth is 99.5% (inactive).
Regarding `CC/C(=N\Nc1nc2ccccc2n1C)c1ccccn1`, the growth was -10.3% (active).
As for `O=C(CN1C(=O)NC(c2ccccc2)(c2ccccc2)C1=O)c1ccc(N2CCCC2)cc1`, the growth was 66.6% (inactive).
